Data published in PubChem BioAssay (Tox21).
Inconclusive results are not listed. Activity calls are given as the source filed them. Calls follow the shape of the full dose curve.

How the values were obtained:
[1] = target: Acetylcholinesterase (Homo sapiens) (UniProt P22303); test: Acetylcholinesterase (AChE) small molecule antagonists: colormetric cell-based qHTS assay (AID 1347395); also: nearly all actives have a fitted effect of over 30% in size
Outline: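 Quantitative HTS in attached SH-SY5Y cells: 30 min compound exposure, then 90 min with acetylthiocholine and DTNB at 37 C; colour from thiocholine reports AChE activity.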

[2] = target: Acetylcholinesterase (Homo sapiens) (UniProt P22303); test: Acetylcholinesterase (AChE) small molecule antagonists: enzyme-based qHTS assay (AID 1347397); details: Potency: AChE enzyme activity inhibition; outcome: AChE enzyme activity inhibition; also: nearly all actives have a fitted effect of over 55% in size
Outline: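 Recombinant human AChE, dispensed at 50 mU/mL, was preincubated with Tox21 10K compounds or DMSO vehicle for 30 min at room temperature. DTNB plus acetylthiocholine was then added, and thiocholine was measured colorimetrically after a further 10 min.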

[3] = target: Acetylcholinesterase (Homo sapiens) (UniProt P22303); test: Acetylcholinesterase (AChE) small molecule antagonists: fluorescence cell-based qHTS assay (AID 1347398); details: Potency: AChE activity; outcome: AChE activity; also: nearly all actives have a fitted effect of over 50% in size; also: potency is read from the fitted curve at half-maximal effect
Outline: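 Human SH-SY5Y cells were plated overnight at 37 C, exposed to compound for 30 min at 37 C, 5% CO2, then given acetylthiocholine plus Thiolite Green for 40 min at room temperature; thiocholine fluorescence (Ex/Em 490/520 nm) reports endogenous AChE activity.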

[4] = target: Acetylcholinesterase (Homo sapiens) (UniProt P22303); test: Acetylcholinesterase (AChE) small molecule antagonists: enzyme-based qHTS assay with human liver microsomes (AID 1347399); details: Potency: qHTS inhibition; outcome: qHTS inhibition; also: nearly all actives have a fitted effect of over 60% in size
Outline: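 Recombinant human AChE (50 mU/mL in the enzyme mix) and human liver microsomes (0.25 mg/mL final) were preincubated with compound and NADPH (0.25 mg/mL final) for 30 min at 37 C. Acetylthiocholine/DTNB was then added; thiocholine was read colorimetrically after 10 min at room temperature.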
% is scaled to controls: 0 for no effect and ±100 for the full control effect.

Chain of Acetylcholinesterase (Homo sapiens) (P22303 whole entry, looked up): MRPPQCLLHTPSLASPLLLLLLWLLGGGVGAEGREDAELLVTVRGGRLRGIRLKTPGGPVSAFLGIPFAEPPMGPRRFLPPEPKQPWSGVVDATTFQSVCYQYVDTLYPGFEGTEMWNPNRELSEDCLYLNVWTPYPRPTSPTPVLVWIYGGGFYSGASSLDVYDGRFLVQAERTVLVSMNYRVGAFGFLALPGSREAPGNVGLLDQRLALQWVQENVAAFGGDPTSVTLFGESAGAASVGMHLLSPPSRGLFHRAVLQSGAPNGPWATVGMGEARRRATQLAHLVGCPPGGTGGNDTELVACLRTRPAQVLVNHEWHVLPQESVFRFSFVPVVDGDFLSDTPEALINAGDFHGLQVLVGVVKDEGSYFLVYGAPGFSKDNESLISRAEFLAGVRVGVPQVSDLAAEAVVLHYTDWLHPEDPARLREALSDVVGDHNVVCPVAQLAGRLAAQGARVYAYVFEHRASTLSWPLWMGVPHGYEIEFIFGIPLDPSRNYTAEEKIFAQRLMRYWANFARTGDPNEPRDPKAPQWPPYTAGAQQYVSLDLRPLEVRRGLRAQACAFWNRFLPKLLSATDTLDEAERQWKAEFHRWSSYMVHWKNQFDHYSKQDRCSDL

C#C[C@]1(O)CC[C@H]2[C@@H]3CCc4cc(OC5CCCC5)ccc4[C@H]3CC[C@@]21C
inactive: Potency [1] | Potency [2] | Potency [3] | Potency [4]

CCCCC1C(=O)N(c2ccccc2)N(c2ccc(O)cc2)C1=O (stereo not given)
inactive: Potency [1] | Potency [2] | Potency [3] | Potency [4]

CO[Si](C)(OC)c1ccccc1
inactive: Potency [1] | Potency [2] | Potency [3] | Potency [4]

O=C(OCCc1ccccc1)c1ccccc1
inactive: Potency [1] | Potency [2] | Potency [3] | Potency [4]

O=CN1CCOCC1
inactive: Potency [1] | Potency [2] | Potency [3] | Potency [4]

CCCCCCCCCCCCC1CO1 (stereo not given)
inactive: Potency [1] | Potency [2] | Potency [3] | Potency [4]

COc1ccc2c(c1)c1c3n2CCN(C)C3=NCC1
inactive: Potency [1] | Potency [2] | Potency [3] | Potency [4]

CO[Si](CCCS)(OC)OC
inactive: Potency [1] | Potency [2] | Potency [3] | Potency [4]

O=C1CCCCO1
inactive: Potency [1] | Potency [2] | Potency [3] | Potency [4]

CCOC(=O)c1ncn2c1CN(C)C(=O)c1cc(F)ccc1-2
inactive: Potency [1] | Potency [2] | Potency [3] | Potency [4]

CCO
inactive: Potency [1] | Potency [2] | Potency [3] | Potency [4]

CCC(=O)CC
inactive: Potency [1] | Potency [2] | Potency [3] | Potency [4]

CCCCCCCC/C=C\CCCCCCCC(=O)N(CCO)CCO
active: Potency [3] 19.9 µM
inactive: Potency [1] | Potency [2] | Potency [4]

CNC(=O)C(c1ccccc1)c1ccccc1
inactive: Potency [1] | Potency [2] | Potency [3] | Potency [4]

CCCCCCOC(=O)CCC
inactive: Potency [1] | Potency [2] | Potency [3] | Potency [4]

CC(=O)Nc1ccccc1C
inactive: Potency [1] | Potency [2] | Potency [3] | Potency [4]

COC(=O)C1CC(=O)C(C(=O)OC)CC1=O (stereo not given)
inactive: activity, negative = inhibition [1] 2.2% [at 10.5 µM] | activity change, negative = inhibition [2] 0.472% [at 10.5 µM] | activity change, negative = inhibition [3] 1.15% [at 10.5 µM] | activity change, negative = inhibition [4] -0.962% [at 10.5 µM]

OCCN1CCOCC1
inactive: Potency [1] | Potency [2] | Potency [3] | Potency [4]

O=C(/C=C/c1ccccc1)OC/C=C/c1ccccc1
inactive: Potency [1] | Potency [2] | Potency [3] | Potency [4]

CCc1cc(S(=O)(=O)O)c2cc(C(C)C)cccc1-2
inactive: Potency [1] | Potency [2] | Potency [3] | Potency [4]

CCOc1ccccc1O[C@H](c1ccccc1)[C@H]1CNCCO1
inactive: outcome [1] | outcome [2] | outcome [3] | outcome [4]

CCCCCCCCCCCCCCC[C@H](O)[C@@H](N)CO
inactive: Potency [1] | Potency [2] | Potency [3] | Potency [4]

CN1CCCN=C1COC(=O)C(O)(c1ccccc1)C1CCCCC1 (stereo not given)
inactive: Potency [1] | Potency [2] | Potency [3] | Potency [4]

N=C1N=C(N)c2ccccc21
inactive: Potency [1] | Potency [2] | Potency [3] | Potency [4]

COc1ncnc(NS(=O)(=O)c2ccc(N)cc2)c1OC
inactive: Potency [1] | Potency [2] | Potency [3] | Potency [4]

CCC(C)CCCC(C)(C)O (stereo not given)
inactive: Potency [1] | Potency [2] | Potency [3] | Potency [4]

CCC(O)C(C)(C)C (stereo not given)
inactive: Potency [1] | Potency [2] | Potency [3] | Potency [4]

Cc1ccc2sc3cccc(C)c3c2c1
inactive: Potency [1] | Potency [2] | Potency [3] | Potency [4]

CC(=O)SC[C@@H](Cc1ccccc1)C(=O)NCC(=O)OCc1ccccc1
inactive: Potency [1] | Potency [2] | Potency [3] | Potency [4]

CCC(CO)(CO)COCC(CC)(CO)CO
inactive: Potency [1] | Potency [2] | Potency [3] | Potency [4]

CCOC(=O)c1ccccc1O
inactive: Potency [1] | Potency [2] | Potency [3] | Potency [4]

COC(=O)[C@H]1[C@H]2C[C@@H]3c4[nH]c5cc(OC)ccc5c4CCN3C[C@H]2C[C@@H](OC(=O)COc2ccc(OC)cc2)[C@@H]1OC
inactive: Potency [1] | Potency [2] | Potency [3] | Potency [4]

FC(F)(F)c1ccc(Cl)cc1Cl
inactive: Potency [1] | Potency [2] | Potency [3] | Potency [4]

CCC(C)NC(N)=O (stereo not given)
inactive: Potency [1] | Potency [2] | Potency [3] | Potency [4]

Nc1ccnc(=O)[nH]1
inactive: Potency [1] | Potency [2] | Potency [3] | Potency [4]

CCCCC(CC)COP(=O)(O)O (stereo not given)
inactive: Potency [1] | Potency [2] | Potency [3] | Potency [4]

NC(=O)CCCCC(N)=O
inactive: Potency [1] | Potency [2] | Potency [3] | Potency [4]

C(=C\c1ccccc1)/c1ccccc1
inactive: Potency [1] | Potency [2] | Potency [3] | Potency [4]

COC(=O)[C@@H]1[C@H]2C[C@H]3c4[nH]c5ccccc5c4CCN3C[C@@H]2CC[C@@H]1O
inactive: Potency [1] | Potency [2] | Potency [3] | Potency [4]

CCC1CCCCC1
inactive: Potency [1] | Potency [2] | Potency [3] | Potency [4]

SCCSCCS
inactive: Potency [1] | Potency [2] | Potency [3] | Potency [4]

O=C(Nc1ccc([N+](=O)[O-])cc1)Nc1ccc([N+](=O)[O-])cc1 (tested in a mixture with another compound)
inactive: Potency [1] | Potency [2] | Potency [3] | Potency [4]

O=C1C=CC(=O)N1c1cccc(N2C(=O)C=CC2=O)c1
active: Potency [3] 44.8 µM
inactive: Potency [1] | Potency [2] | Potency [4]

CC1=C(/C=C/C(C)=C/C=C/C(C)=C\C(=O)O)C(C)(C)CCC1
inactive: Potency [1] | Potency [2] | Potency [3] | Potency [4]

Oc1ccc(Nc2ccccc2)cc1
inactive: Potency [1] | Potency [2] | Potency [3] | Potency [4]

CCCCc1ccc(N)cc1
inactive: Potency [1] | Potency [2] | Potency [3] | Potency [4]

Brc1cc(-c2ccc(Br)c(Br)c2Br)cc(Br)c1Br
inactive: Potency [1] | Potency [2] | Potency [3] | Potency [4]

CCCCCCOC(=O)C(C)CC (stereo not given)
inactive: Potency [1] | Potency [2] | Potency [3] | Potency [4]

Cc1ccc(C=O)s1
inactive: Potency [1] | Potency [2] | Potency [3] | Potency [4]

O=C1c2ccccc2C(=O)C1(O)O
inactive: Potency [1] | Potency [2] | Potency [3] | Potency [4]

CC(C)COC(=O)CC(C(=O)OCC(C)C)S(=O)(=O)O (stereo not given)
inactive: Potency [1] | Potency [2] | Potency [3] | Potency [4]

CCOC(=O)c1ccc(N(C)C)cc1
inactive: Potency [1] | Potency [2] | Potency [3] | Potency [4]

O=C(CCOCCOCCOCCOCCC(=O)Nc1c(I)cc(I)c(C(=O)O)c1I)Nc1c(I)cc(I)c(C(=O)O)c1I
inactive: Potency [1] | Potency [2] | Potency [3] | Potency [4]

CCC(C)(CCC(C)C)C(=O)O (stereo not given)
inactive: Potency [1] | Potency [2] | Potency [3] | Potency [4]

COc1ccnc(CS(=O)c2nc3cc(OC(F)F)ccc3[nH]2)c1OC (stereo not given)
inactive: Potency [1] | Potency [2] | Potency [3] | Potency [4]

CCCC=O
inactive: Potency [1] | Potency [2] | Potency [3] | Potency [4]

CCCSS/C(CCO)=C(\C)N(C=O)Cc1cnc(C)nc1N
inactive: Potency [1] | Potency [2] | Potency [3] | Potency [4]

CC1=C(CC(=O)O)c2cc(F)ccc2/C1=C\c1ccc(S(C)(=O)=O)cc1
inactive: Potency [1] | Potency [2] | Potency [3] | Potency [4]

O=C(CC(=O)C(F)(F)F)c1ccccc1
inactive: Potency [1] | Potency [2] | Potency [3] | Potency [4]

Cn1cc(C(=O)[C@@H]2CCc3nc[nH]c3C2)c2ccccc21
inactive: Potency [1] | Potency [2] | Potency [3] | Potency [4]

COC(=O)CS
inactive: Potency [1] | Potency [2] | Potency [3] | Potency [4]

O=C(c1ccco1)N1CCNCC1
inactive: Potency [1] | Potency [2] | Potency [3] | Potency [4]

Cc1ccc(N(CC2=NCCN2)c2cccc(O)c2)cc1
inactive: Potency [1] | Potency [2] | Potency [3] | Potency [4]

NC(=O)c1ccc(N)cc1
inactive: Potency [1] | Potency [2] | Potency [3] | Potency [4]

CC(COc1ccccc1)NN (stereo not given)
inactive: Potency [1] | Potency [2] | Potency [3] | Potency [4]

Clc1ccccc1-c1nc(-c2ccncc2)no1
inactive: Potency [1] | Potency [2] | Potency [3] | Potency [4]

N[C@H]1C(O)O[C@H](CO)[C@@H](O)[C@@H]1O (stereo not given in full)
inactive: Potency [1] | Potency [2] | Potency [3] | Potency [4]

C=C(C)[C@@H]1CC[C@@H](C)C[C@@H]1O
inactive: Potency [1] | Potency [2] | Potency [3] | Potency [4]

CC(=O)CC(=O)OC(C)(C)C
inactive: Potency [1] | Potency [2] | Potency [3] | Potency [4]

CCN(CC)C(C)=O
inactive: Potency [1] | Potency [2] | Potency [3] | Potency [4]

[K+]
inactive: Potency [1] | Potency [2] | Potency [3] | Potency [4]

CC(C)(C)NCC(O)COc1ccc(NC(=O)NC2CCCCC2)cc1 (stereo not given)
inactive: Potency [1] | Potency [2] | Potency [3] | Potency [4]

C=C(C)C(=O)OCC(O)COc1ccc(C(C)(C)c2ccc(OCC(O)COC(=O)C(=C)C)cc2)cc1 (stereo not given)
inactive: Potency [1] | Potency [2] | Potency [3] | Potency [4]

CCCCCCCCN1CCCC1=O
inactive: Potency [1] | Potency [2] | Potency [3] | Potency [4]

O=S(=O)(O)c1ccc2cc(O)c(S(=O)(=O)O)cc2c1
inactive: Potency [1] | Potency [2] | Potency [3] | Potency [4]

CCOC(OCC)C(=O)c1ccccc1
inactive: Potency [1] | Potency [2] | Potency [3] | Potency [4]

CC(=O)N[C@@H](CCC(=O)O)C(=O)O
inactive: Potency [1] | Potency [2] | Potency [3] | Potency [4]

Cc1cccc(N(C)C(=S)Oc2ccc3c(c2)CCC3)c1
inactive: Potency [1] | Potency [2] | Potency [3] | Potency [4]

CC(=O)CC(N)=O
inactive: Potency [1] | Potency [2] | Potency [3] | Potency [4]

CCCCCCCCCC[N+](C)(C)[O-]
inactive: Potency [1] | Potency [2] | Potency [3] | Potency [4]

CCN(CC)CCOc1ccc(Cc2ccccc2)cc1
inactive: Potency [1] | Potency [2] | Potency [3] | Potency [4]

CCCCC1=NC2(CCCC2)C(=O)N1Cc1ccc(-c2ccccc2-c2nn[nH]n2)cc1
inactive: Potency [1] | Potency [2] | Potency [3] | Potency [4]

Nc1ccccc1O
inactive: Potency [1] | Potency [2] | Potency [3] | Potency [4]

CN(C)c1ccc(N=Nc2ccccc2C(=O)O)cc1
inactive: Potency [1] | Potency [2] | Potency [3] | Potency [4]

CC(C)c1ccc(C#N)cc1
inactive: Potency [1] | Potency [2] | Potency [3] | Potency [4]
